Data from PubChem BioAssay AID624330 (Southern Research Specialized Biocontainment Screening …, 2012).
The whole screen tested about 340,000 compounds, of which about 2,100 (0.62%) were called active.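 How the source made its calls: active means first-screen hits whose inhibition reached a set limit at any dose in the follow-up dose series; inconclusive means inhibition above the set first-screen limit but never retested; inactive means the rest.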 A selection follows. Entries with a potency or affinity are not part of this list.

molecular target: Rac GTPase-activating protein 1 (Homo sapiens) (UniProt Q9H0H5); assay: MgcRacGAP GTPase-activating activity inhibitors, confirmation, biochemical, ADP Hunter fluorescence, primary and confirmatory (AID 624330); conditions: MgcRacGAP-stimulated Rac1 GTP hydrolysis, at 30 µM, active compounds read high, GST-tagged Rac1 F28L mutant substrate;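 further: fluorescence reports GDP produced by GAP-driven GTP hydrolysis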
Sequence (Q9H0H5 whole entry, looked up): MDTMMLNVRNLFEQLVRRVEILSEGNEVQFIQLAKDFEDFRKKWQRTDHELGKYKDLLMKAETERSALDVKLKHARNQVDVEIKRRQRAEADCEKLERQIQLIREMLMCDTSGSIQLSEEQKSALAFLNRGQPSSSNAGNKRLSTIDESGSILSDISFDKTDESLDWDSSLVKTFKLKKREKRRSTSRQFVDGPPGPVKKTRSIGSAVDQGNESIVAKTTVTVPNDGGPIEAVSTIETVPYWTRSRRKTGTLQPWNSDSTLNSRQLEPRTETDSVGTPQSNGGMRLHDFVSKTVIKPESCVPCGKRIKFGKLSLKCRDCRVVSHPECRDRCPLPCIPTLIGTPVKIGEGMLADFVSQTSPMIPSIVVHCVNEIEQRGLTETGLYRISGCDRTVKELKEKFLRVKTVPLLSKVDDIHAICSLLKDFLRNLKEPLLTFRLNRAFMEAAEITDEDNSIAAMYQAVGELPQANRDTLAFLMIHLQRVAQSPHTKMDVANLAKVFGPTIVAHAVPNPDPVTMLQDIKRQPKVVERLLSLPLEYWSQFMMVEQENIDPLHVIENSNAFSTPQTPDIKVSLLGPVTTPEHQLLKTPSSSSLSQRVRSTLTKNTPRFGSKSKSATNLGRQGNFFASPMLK

inhibition, inactive:
Cc1ccc(C2CN(CCC(N)=O)C(=O)CO2)cc1 (stereo not given) 3.49%, CC1CCCCC1NC(=O)CCCCCn1c(=S)[nH]c2ccsc2c1=O (stereo not given) 6.67%, CC1=C([N+](=O)[O-])C(c2ccccc2C(F)(F)F)NC(=O)N1C (stereo not given) 2.05%, COc1ccc2c(C)cc(SCC(=O)NC3CCCCC3)nc2c1 3.25%, O=C(CN1C(=O)COc2ccccc21)N1CCc2ccccc2C1 2.34%, O=C(NCCc1csc(-c2ccccc2)n1)c1ccc(Br)o1 9.81%, O=C(COC(=O)c1ccc(F)c(S(=O)(=O)N2CCOCC2)c1)NCc1ccc(Cl)cc1 -1.94%, N#CCCn1cc(C(=O)Nc2ccc([N+](=O)[O-])cc2)c(-c2cccs2)n1 4.36%, C[C@@H]1CN([C@H](C)CO)C(=O)c2cc(Br)cnc2O[C@@H]1CN(C)C(=O)c1ccccc1 14.7%, Cn1c(=O)cc(OCCCC(=O)NCCCN2CCN(Cc3ccccc3)CC2)c2ccccc21 2.96%, O=C(N/N=C/c1cccc(O)c1)C(=O)N1CCCCCC1 0.3%, COc1cc(/C=N/NC(=O)C(=O)NCC2CCCO2)cc(Cl)c1O (stereo not given) 21.6%, C=CCOc1ccc(/C=N/NC(=O)C(=O)N2CCCCCC2)cc1OC 2.52%, O=C(NCC1CCCO1)C(=O)N/N=C/c1ccc(O)c(Cl)c1 (stereo not given) 26.7%, CCN(Cc1nc(-c2ccc(C)cc2)no1)C(=O)c1ccco1 2.23%, Cc1nnc(NC(=O)CSc2ccccc2N)s1 6.42%, CCOc1cccc2cc(C(=O)N3CCOCC3)c(=O)oc12 5.1%, O=C(Cn1cccc1C(=O)c1ccccc1)NCc1cccnc1 14.8%, O=C(CSc1nc2ccccc2[nH]1)Nc1c(F)c(F)c(F)c(F)c1F 1.98%, COc1ccccc1S(=O)(=O)Cc1ccc(C(=O)NC2CCCCC2)o1 5.84%, COc1cc(CN2CCCCCC2)cc(Br)c1O 15.4%, CCOc1cc(CN2CCC(N3CCC(C(=O)NC4CC4)CC3)CC2)ccc1O 17.9%, COc1cc(CN2CCC(C(=O)NC3CCCC3)CC2)cc(OC)c1O 23.1%, COc1cc(CN2CCC(C(=O)N3CCCC(C)C3)CC2)cc(OC)c1O (stereo not given) 26.8%, COc1ccc(CN2CCC(C(=O)N3CCCC(C)C3)CC2)cc1OC (stereo not given) 12.3%, CCOC(=O)C1CCN(Cc2ccc(O)c(OC)c2)CC1 27.4%, COCc1cc(C(C)=O)ccc1OCC(=O)Nc1ccc(NC(C)=O)cc1 1.37%, CC(NC(=O)c1ccc(Br)o1)c1ccccc1 (stereo not given) 7.96%, CCC(=O)N(CCc1ccccc1)Cc1cc2cc3c(cc2[nH]c1=O)OCO3 8.92%, N#CC(=Cc1ccccn1)c1nc(-c2ccc(Cl)cc2)cs1 6.28%, Cc1ccc(C(=O)NCC(=O)NCC(=O)OCc2ccc(Cl)cc2)cc1 8.02%, O=C(CCCn1c(=O)[nH]c2ccccc2c1=O)NCCSCc1ccccc1 -5.64%, Cn1c(=O)[nH]c2c(cnn2C)c1=O -2.19%, CCCn1c(N)c(Br)c(=O)[nH]c1=O 12.3%, Cn1nnnc1SCCNC(=O)C1CCC(=O)N(Cc2ccccc2F)C1 (stereo not given) 11%, Cc1cc(Nc2ccc([N+](=O)[O-])cc2)c2ccccc2n1 4.06%, Cc1cc(Nc2cccc([N+](=O)[O-])c2)c2ccccc2n1 13.8%, O=C(c1cccc(S(=O)(=O)N2CCc3ccccc32)c1)N1CCN(CCO)CC1 1.12%, O=C(NNc1c2ccccc2nc2ccccc12)c1ccccc1Cl 8.54%, O=C(NNc1c2ccccc2nc2ccccc12)c1ccccc1O 9.79%, Cc1ccc(S(=O)(=O)NCC(=O)N(CC2CCCO2)C(C(=O)NC2CCCC2)C(C)C)cc1 (stereo not given) -2.26%, N#CCCN1CCN(CCC#N)C1=S -2.38%, N#CCCN1CCn2c1nc1ccccc12 7.51%, COc1ccc(Cc2nc3c4c(ncn3n2)Oc2c(ccc3ccccc23)C4c2ccc(OC)c(OC)c2)cc1 (stereo not given) 0.4%, COc1cccc(-c2nnc(NC(=O)CCS(=O)(=O)c3ccc(F)cc3)o2)c1 9.6%, OCC[C@H]1C[C@H](O)[C@@H](O)[C@]2(CCCc3ccccc3O2)O1 6.49%, CC(C)(C)N(Cc1ccccc1)C(=O)COC(=O)/C=C/c1ccc2c(c1)OCO2 7.28%, CC(NC(=O)N(Cc1ccccc1)Cc1ccc2c(c1)OCO2)(C(F)(F)F)C(F)(F)F -1.55%, CSc1cccc(NC(=O)COC(=O)C2CCN(S(=O)(=O)c3ccccc3)CC2)c1 3.95%, CC[C@H]1CN2CCc3cc(OC)c(OC)cc3C2C[C@@H]1C[C@H]1NCCc2cc(OC)c(OC)cc21 (stereo not given in full) 5.06%, CC[C@H]1CN2CCc3cc(OC)c(OC)cc3[C@@H]2C[C@@H]1C[C@H]1NCCc2cc(OC)c(OC)cc21 -1.46%, Oc1[nH]c2ccc(Br)cc2c1N=NC(=S)Nc1ccc(F)cc1 2.02%, COc1ccc(NC(=S)N=Nc2c(O)[nH]c3ccccc23)cc1 19.4%, Oc1cccc(NC(=S)N=Nc2c(O)[nH]c3ccc(Br)cc23)c1 21.1%, Cc1ccc(NC(=S)N=Nc2c(O)[nH]c3ccccc23)cc1 9.95%, CC(=O)n1cc(/C=N/NC(=O)c2ccc([N+](=O)[O-])cc2)c2ccccc21 7.25%, CCOC(=O)c1ccc(NC(=S)N(CCCN2CCCC(C)C2)Cc2ccco2)cc1 (stereo not given) 3.37%, Cc1ccc(-c2cc3c(nn2)-c2ccccc2C3=O)cc1 11.8%, CC1CCC2(CC1)NC(=O)N(CC(=O)Nc1cccc(S(=O)(=O)N3CCCC3)c1)C2=O (stereo not given) 4.59%, CCOc1ccc(-n2nc(C(=O)NC3CCCCC3)c3ccccc3c2=O)cc1 -4.66%, Nc1nc(N)c2nc(-c3ccccc3)c(N)nc2n1 4.54%, Nc1[nH]c(=S)nc2nc(-c3ccccc3)c(-c3ccccc3)nc12 9.86%, COCC1CCCCC1OS(N)(=O)=O (stereo not given) 10.2%, Nc1ccc(Cc2ccc(N)c(O)c2)cc1O -7.75%, Nc1ccc(Cc2ccc(N)c(C(=O)O)c2)cc1C(=O)O 7.39%, N#Cc1cc(C(=O)Cc2ccccc2)c[nH]1 -3.54%, COc1cccc(C(=O)C2CCCN(C(=O)c3ccc(C#CC(C)(C)O)cc3)C2)c1 (stereo not given) 1.51%, COc1ccc(C(=O)N2c3ccccc3CC2C)cc1OC (stereo not given) 3.63%, COc1cccc(C(=O)N2CCN(C3CCC(c4ccccc4)CC3)CC2)c1 (stereo not given) 14.9%, O=C(c1ccc(F)cc1)N1CCN(C2CCC(c3ccccc3)CC2)CC1 (stereo not given) 12.1%, O=C(c1ccccc1)N1CCN(C2CCCCCC2)CC1 25.4%, O=C(c1ccc(F)cc1)N1CCC(N2CCCCCC2)CC1 11%, O=C(c1ccc([N+](=O)[O-])cc1)N1CCCC1 13.8%, O=C(c1ccccc1)N1CCN(C2CCCCC2)CC1 44.8%, CC1CCCC(N2CCN(C(=O)c3ccc(F)cc3)CC2)C1 (stereo not given) 19.6%, COc1cc(OC)cc(C(=O)N2CCN(C3CCCCC3)CC2)c1 19.9%, COc1ccc(-n2c(SC3CCOC3=O)nc3ccccc3c2=O)cc1OC (stereo not given) 7.23%, FC(F)(F)c1cccc(N2CCN(C3CC4CCC3C4)CC2)c1 (stereo not given) -3.5%, CC(C(=O)NCCN1CCOCC1)(c1ccccc1)c1ccccc1 9.67%, CCN(Cc1cc(OC)c(OC)c(OC)c1)C(=S)Nc1cccc(SC)c1 8.44%, COc1ccccc1CNS(=O)(=O)c1cc(C(=O)NCC2CCCO2)c(Cl)cc1Cl (stereo not given) 4.61%, O=C(c1nc[nH]c1C(=O)N1CCN(c2ccccc2)CC1)N1CCN(c2ccccc2)CC1 8.08%, CN(CC(=O)Nc1ccccc1C(F)(F)F)C(=O)COc1cccnc1[N+](=O)[O-] 2.02%, C/C(=N\NC(=O)c1ccc(Cl)cc1)c1ccccn1 -1.19%, Cc1sc2ncnc(N3CCC(C(=O)Nc4ccc(S(N)(=O)=O)cc4)CC3)c2c1C 6.51%, O=C(c1cccc(F)c1)N1CCC(N2CCCCCC2)CC1 27%, CC1CCCC(N2CCN(C(=O)c3cccc(F)c3)CC2)C1 (stereo not given) 13.7%, CC(C)Oc1ccc(CNC(=O)c2cc(S(=O)(=O)N3CCOCC3)cn2C)cc1 7.69%, Cc1ccc2c(CC(=O)O)coc2c1 -1.54%, Cc1ccc2c(CC(=O)OCc3csc(C)n3)coc2c1 3%, COc1ccc(CN2CCN(C(=O)c3cc(-c4cccnc4)nc4ccc(Cl)cc34)CC2)c(OC)c1OC 0.91%, CCCn1c(=O)c2c(C(F)(F)F)cc(-c3ccco3)nc2n(CCC)c1=O 6.17%, C/C(CC(=O)Nc1ccc(N(C)C)cc1)=N\NC(=O)c1ccccn1 16.9%, C/C(CC(=O)Nc1ccc([N+](=O)[O-])cc1)=N\NC(=O)c1ccccc1[N+](=O)[O-] 7.35%, C/C(CC(=O)Nc1ccc([N+](=O)[O-])cc1)=N\NC(=O)c1ccccc1O 3.2%, C/C(CC(=O)Nc1ccc(N(C)C)cc1)=N\NC(=O)c1ccc(C(C)(C)C)cc1 14.2%, C/C(CC(=O)Nc1ccc(N(C)C)cc1)=N\NC(=O)c1ccc(Cl)cc1 21.2%, C/C(CC(=O)Nc1ccc(N(C)C)cc1)=N\NC(=O)c1cnccn1 25.8%, COc1cc(NC(=O)C/C(C)=N/NC(=O)C(OC)c2ccccc2)c(OC)cc1Cl (stereo not given) 15.9%, COC(C(=O)N/N=C(\C)CC(=O)Nc1ccc(Cl)cc1C)c1ccccc1 (stereo not given) 0.47%
